Several values for one entry are separate records, joined by “and”; a condition that tells them apart may be missing. Equal entries are not always repeated. Records with an inconclusive call do not appear. Activity calls are given as the source filed them. Unless noted, calls follow the shape of the dose curve; as a rule, active = well fitted curve in the direction sought with a large enough effect in the repeat runs; inconclusive = weak or mixed curves; inactive = no such curve, though single readings can be large; an effect the other way counts as inactive or inconclusive.
Key:
[1] = qHTS assay to identify small molecule agonists of the RXR signaling pathway - cell viability counter screen (AID 1159529); also: nearly all actives have a fitted effect of over 50% in size; also: potency is read from the fitted curve at half-maximal effect
Method in brief: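 Steps: seed RXR-alpha-UAS-bla HEK 293T cells in assay medium containing 2% charcoal-stripped FBS; incubate 5 hr; add compounds in DMSO; incubate 16 hr at 37 C; after the bla read, add CellTiter-Glo and read luminescence at 30 min.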

[2] = qHTS assay to identify small molecule antagonists of the retinoid acid receptor (RAR) signaling pathway - cell viability counter screen (AID 1159551); also: nearly all actives have a fitted effect of over 35% in size
Method in brief: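 C3RL4 RARE-luciferase cells, 1,000/well, incubated overnight, then dosed with compound plus 1 uM retinol (final). After 6 hr at 37 C, viability read by CellTiter-Glo ATP luminescence following 30 min at room temperature.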

[3] = qHTS assay to identify small molecule antagonists of the estrogen related receptor (ERR) signaling pathway from Tox21 library - cell viability counter screen (AID 1224834); also: nearly all actives have a fitted effect of over 30% in size; also: potency is read from the fitted curve at half-maximal effect
Method in brief: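 ERR reporter cells, 2,000 per well, rested 6 h, then exposed to compound in DMSO for 17.5 hours at 37 C. Viability read as fluorescence after 30 min with CellTiter-Fluor.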

[4] = biological target: Luciferin 4-monooxygenase (Photinus pyralis) (UniProt P08659); assay: qHTS assay to identify small molecule inhibitors of firefly luciferase (AID 1224835); also: nearly all actives have a fitted effect of over 25% in size; also: potency is read from the fitted curve at half-maximal effect
Luciferin 4-monooxygenase (Photinus pyralis), sequence (P08659 whole entry, looked up): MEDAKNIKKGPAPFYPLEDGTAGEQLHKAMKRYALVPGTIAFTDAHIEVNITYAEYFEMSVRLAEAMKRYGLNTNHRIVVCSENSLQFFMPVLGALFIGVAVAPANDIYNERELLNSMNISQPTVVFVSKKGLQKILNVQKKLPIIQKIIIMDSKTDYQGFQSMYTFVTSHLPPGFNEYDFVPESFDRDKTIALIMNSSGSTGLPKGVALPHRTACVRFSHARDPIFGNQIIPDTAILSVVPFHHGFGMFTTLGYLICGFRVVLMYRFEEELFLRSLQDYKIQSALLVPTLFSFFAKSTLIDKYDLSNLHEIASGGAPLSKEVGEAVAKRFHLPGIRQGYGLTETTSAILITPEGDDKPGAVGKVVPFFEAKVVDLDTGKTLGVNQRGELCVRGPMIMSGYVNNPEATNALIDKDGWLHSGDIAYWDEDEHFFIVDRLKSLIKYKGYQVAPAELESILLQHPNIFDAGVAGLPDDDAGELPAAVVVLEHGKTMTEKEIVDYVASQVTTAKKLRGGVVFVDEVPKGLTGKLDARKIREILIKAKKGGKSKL
Method in brief: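 Biochemical qHTS: compounds run as interplate titrations against purified firefly enzyme, with D-luciferin and ATP each at its KM concentration. Light output recorded by CCD imaging.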

[5] = qHTS assay to identify small molecule agonists of the constitutive androstane receptor (CAR) signaling pathway - cell viability counter screen (AID 1224836); also: nearly all actives have a fitted effect of over 45% in size; also: potency is read from the fitted curve at half-maximal effect
Method in brief: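 Cells were seeded and incubated 4 hrs. Compounds were added across 15 concentrations together with PK11195 at 0.75 uM final. Plates were incubated 23 hrs at 37 C. CellTiter-Fluor was added and fluorescence measured.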

[6] = qHTS assay to identify small molecule antagonists of the constitutive androstane receptor (CAR) signaling pathway - cell viability counter screen (AID 1224837); also: nearly all actives have a fitted effect of over 45% in size; also: potency is read from the fitted curve at half-maximal effect
Method in brief: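 HepG2 cells stably carrying hCAR and CYP2B6-2.2kb reporter, stimulated with 50 nM CITCO and compounds at 15 concentrations for 23 h at 37 C. Viability measured by CellTiter-Fluor fluorescence.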

[7] = biological target: Nuclear receptor subfamily 1 group I member 3 (Homo sapiens) (UniProt Q14994); assay: qHTS assay to identify small molecule antagonists of the constitutive androstane receptor (CAR) signaling pathway (AID 1224838); also: nearly all actives have a fitted effect of over 40% in size; also: potency is read from the fitted curve at half-maximal effect
Nuclear receptor subfamily 1 group I member 3 (Homo sapiens), sequence (Q14994 whole entry, looked up): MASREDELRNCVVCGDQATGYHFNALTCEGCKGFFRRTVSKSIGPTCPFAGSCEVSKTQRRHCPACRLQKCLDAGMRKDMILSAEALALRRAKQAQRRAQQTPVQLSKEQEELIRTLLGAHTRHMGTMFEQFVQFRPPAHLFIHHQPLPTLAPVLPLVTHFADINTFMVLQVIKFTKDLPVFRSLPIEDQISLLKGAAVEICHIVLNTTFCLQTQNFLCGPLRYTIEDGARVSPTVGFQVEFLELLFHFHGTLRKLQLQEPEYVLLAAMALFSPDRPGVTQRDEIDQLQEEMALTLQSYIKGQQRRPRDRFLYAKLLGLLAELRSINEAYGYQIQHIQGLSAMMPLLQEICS
Method in brief: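 HepG2 cells stably carrying hCAR and a CYP2B6-2.2kb luciferase reporter, seeded 4 hrs before compound (15 concentrations). Stimulated with 50 nM CITCO for 24 hr at 37 C. ONE-Glo luminescence read after 30 min at room temperature.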

[8] = qHTS assay to identify small molecule antagonists of the estrogen related receptor signaling pathway with the pleiotropic PPARgamma coactivator (PGC) from Tox21 10K library - cell viability counter screen (AID 1224840; active = well fitted cell-killing curve with a large enough effect in the repeat runs, not every such curve was filed as active; also: nearly all actives have a fitted effect of over 40% in size; also: potency is read from the fitted curve at half-maximal effect)
Method in brief: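 PGC/ERR cells (2,000/well) plated 6 h, then compound-treated for 17.5 h at 37 C. Viability measured by CellTiter-Fluor fluorescence after 30 min at 37 C, multiplexed with the pathway assay.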

[9] = biological target: Thyrotropin receptor (Homo sapiens) (UniProt P16473); assay: qHTS assay to identify small molecule agonists of the thyroid stimulating hormone receptor (TSHR) signaling pathway (AID 1224843; calls by dose curve; also: nearly all actives have a fitted effect of over 45% in size)
Thyrotropin receptor (Homo sapiens), sequence (P16473 whole entry, looked up): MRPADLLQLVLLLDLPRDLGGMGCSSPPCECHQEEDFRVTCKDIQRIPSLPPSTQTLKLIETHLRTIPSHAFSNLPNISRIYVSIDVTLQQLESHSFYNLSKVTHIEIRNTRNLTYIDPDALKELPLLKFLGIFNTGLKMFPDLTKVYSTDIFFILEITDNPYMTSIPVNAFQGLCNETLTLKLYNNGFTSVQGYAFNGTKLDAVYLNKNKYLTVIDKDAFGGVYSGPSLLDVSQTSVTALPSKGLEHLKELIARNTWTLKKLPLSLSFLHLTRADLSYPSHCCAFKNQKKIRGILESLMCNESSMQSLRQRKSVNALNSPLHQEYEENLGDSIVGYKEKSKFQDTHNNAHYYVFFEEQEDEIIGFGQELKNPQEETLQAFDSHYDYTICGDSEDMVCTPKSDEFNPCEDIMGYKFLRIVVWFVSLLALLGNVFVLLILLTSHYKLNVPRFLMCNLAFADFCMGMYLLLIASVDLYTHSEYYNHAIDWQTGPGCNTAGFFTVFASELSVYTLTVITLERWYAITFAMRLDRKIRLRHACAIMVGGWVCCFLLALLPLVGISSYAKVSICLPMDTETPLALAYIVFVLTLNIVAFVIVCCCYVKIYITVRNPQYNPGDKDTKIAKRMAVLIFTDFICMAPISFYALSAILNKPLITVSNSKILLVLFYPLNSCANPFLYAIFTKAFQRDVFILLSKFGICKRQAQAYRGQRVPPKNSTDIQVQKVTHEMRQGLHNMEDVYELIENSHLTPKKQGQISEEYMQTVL
Method in brief: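 Steps: seed 800 TSHR-HEK293 cells per well; add test compound and hold 30 min at ambient temperature; dispense cAMP-d2 then anti-cAMP cryptate; incubate 1 h at ambient; measure fluorescence intensity.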

[10] = qHTS assay to identify small molecule agonists of the estrogen related receptor (ERR) signaling pathway (AID 1224820)
Method in brief: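 ERR reporter cells (NTP line) plated 2,000/well, incubated 6 h at 37 C/5% CO2, then pinned with compounds in DMSO and held 18 h at 37 C. One-Glo added; luminescence read after 30 min at room temperature.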

[11] = system: estrogen-related receptor alpha (ERRalpha) with PGC-1alpha coactivator, human; assay: qHTS assay to identify small molecule antagonists of the estrogen related receptor signaling pathway with the pleiotropic PPARgamma coactivator (PGC) (AID 1224821; calls by dose curve;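 also: lower luminescence signal means antagonism of PGC/ERR signalling; nearly all actives have a fitted effect of over 50% in size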)
Method in brief: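 Cells engineered for PGC/ERR signalling (line from NTP) were plated 6 h at 37 C/5% CO2, then exposed to DMSO-dissolved compound for 18 h at 37 C. Luciferase activity was read by One-Glo luminescence after 30 min at room temperature.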

[12] = qHTS assay to identify small molecule agonists of the estrogen related receptor signaling pathway with the pleiotropic PPARgamma coactivator (PGC) (AID 1224823)
Method in brief: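 PGC/ERR reporter cells were seeded, rested 6 h at 37 C/5% CO2, then exposed to compounds in DMSO by pin transfer for 18 h at 37 C. Luciferase activity was read as luminescence after One-Glo reagent and 30 min at room temperature.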

[13] = biological target: Nuclear receptor subfamily 1 group I member 3 (Homo sapiens) (UniProt Q14994); assay: qHTS assay to identify small molecule agonists of the constitutive androstane receptor (CAR) signaling pathway (AID 1224839); also: nearly all actives have a fitted effect of over 15% in size; also: potency is read from the fitted curve at half-maximal effect
Method in brief: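 Cells were plated and incubated 4 hrs, then dosed with compounds at 15 concentrations. PK11195 was added to 0.75 uM final. After 24 hrs at 37 C, luciferase luminescence was measured.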

[14] = qHTS assay to identify small molecule antagonists of the estrogen related receptor signaling pathway with the pleiotropic PPARgamma coactivator (PGC) from Tox21 10K library (AID 1224841; call rule not given here; also: actives are mostly falling curves and most rising ones were filed inactive; nearly all actives have a fitted effect of over 50% in size; also: potency is read from the fitted curve at half-maximal effect)
Method in brief: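 PGC/ERR cell line, 2,000 cells/well, pre-incubated 6 hours at 37 C, then exposed to compounds for 18 hours at 37 C; luciferase read with One-Glo luminescence after 30 min at room temperature.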

[15] = qHTS assay to identify small molecule agonists of the estrogen related receptor signaling pathway with the pleiotropic PPARgamma coactivator (PGC) from Tox21 10K library (AID 1224842); also: nearly all actives have a fitted effect of over 15% in size
Method in brief: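 PGC/ERR reporter cell line, 2,000 cells per well, incubated 6 h at 37 C before 23 nL compound in DMSO was added. After 18 h at 37 C, One-Glo luminescence read following 30 min at room temperature.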

[16] = qHTS assay to identify small molecule antagonists of the retinoic acid receptor (RAR) signaling pathway (AID 1159552; also: nearly all actives have a fitted effect of over 50% in size; also: potency is read from the fitted curve at half-maximal effect)
Method in brief: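 Retinol at 1 uM final stimulated RARE-luciferase expression in C3RL4 cells exposed to test compounds for 6 hr at 37 C. Reduced luminescence, read 30 min after detection reagent, indicated pathway antagonism.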

[17] = qHTS assay to identify small molecule agonists of the retinoic acid receptor (RAR) signaling pathway (AID 1159553); details: C3RL4 RARE luciferase reporter, agonist, 6 h; activation: at 73.3 µM (top of the series) unless noted
Method in brief: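 C3RL4 RARE-luciferase cells were seeded at 1,000/well and grown overnight at 37 C, then exposed to compounds for 6 hr at 37 C, 5% CO2. Luciferase reagent was added and luminescence was read after 30 min at room temperature.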

[18] = qHTS assay to identify small molecule antagonists of the estrogen related receptor (ERR) signaling pathway - cell viability counter screen (AID 1224818)
Method in brief: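 ERR cells, 2,000 per well, compound added after 6 h and incubated 17.5 h at 37 C. Viability read by CellTiter-Fluor fluorescence after a further 30 min at 37 C.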

[19] = qHTS assay to identify small molecule antagonists of the estrogen related receptor signaling pathway with the pleiotropic PPARgamma coactivator (PGC) cell viability counter screen (AID 1224822)
Method in brief: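 PGC/ERR cells rested 6 h, then compound-treated 17.5 h at 37 C. CellTiter-Fluor added for 30 min at 37 C, viability measured by fluorescence intensity.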

Measured: Potency

CCC/C=C/C=O
inactive: [1] | [2] | [3] | [4] | [5] | [6] | [7] | [8] | [9]

CN(C)CCCN1c2ccccc2Sc2ccc(Cl)cc21
active: [1] 43.6 µM | [3] 54.5 µM and 26.6 µM | [5] 48.6 µM | [6] 54.5 µM | [8] 48.6 µM and 26.6 µM
inactive: [2] | [10] | [11] | [12] | [13] | [14] | [15] | [9]

CN(C)/N=N/c1nc[nH]c1C(N)=O
inactive: [1] | [2] | [16] | [3] | [5] | [6] | [8] | [14] | [15] | [9]

CCCCCCCCCCCCCO
active: [4] 82.5 µM
not listed: [1] | [9] | [10] | [11] | [12] | [18] | [19]
inactive: all other assays above

COC(=O)C(C)Oc1ccc(Oc2ncc(C(F)(F)F)cc2Cl)cc1 (centres undefined)
active: [14] 78 µM
not listed: [10] | [11] | [12] | [16] | [17] | [18] | [19]
inactive: all other assays above

CC1(C)OC(=O)NC1=O
not listed: [10] | [11] | [12] | [16] | [17] | [18] | [19]
inactive: all other assays above

CC1(C)NC(=O)N(c2ccc([N+](=O)[O-])c(C(F)(F)F)c2)C1=O
not listed: [1] | [4]
inactive: all other assays above

O=C(O)COCCN1CCN(C(c2ccccc2)c2ccc(Cl)cc2)CC1 (centres undefined)
not listed: [10] | [11] | [12] | [14] | [15] | [16] | [17]
inactive: all other assays above

[O-]/[N+](=N\O)c1ccccc1
active: [4] 35.3 µM and 22.4 µM
inactive: [1] | [2] | [3] | [5] | [6] | [7] | [8] | [15] | [9]

CC(C)(Oc1ccc(Cl)cc1)C(=O)O
inactive: [1] | [2] | [3] | [4] | [5] | [6] | [7] | [13] | [8] | [9]

Nc1ccc2c(O)cc(S(=O)(=O)O)cc2c1
inactive: [1] | [2] | [16] | [13] | [15] | [9]
active: [3] 27.3 µM and 30.6 µM | [5] 21.7 µM | [6] 19.4 µM and 68.6 µM | [7] 3.86 µM and 686 nM | [14] 15.4 µM

C[C@]12CC[C@@H]3c4ccc(O)cc4CC[C@H]3[C@@H]1CC[C@@H]2O
active: [3] 30.6 µM and 43.3 µM | [4] 39.8 µM and 79.6 µM | [13] 9.67 µM and 10.9 µM
not listed: [9] | [14] | [16]
inactive: all other assays above

CC(C)[N+](C)(CCOC(=O)C1c2ccccc2Oc2ccccc21)C(C)C
inactive: [1] | [2] | [18] | [19] | [3] | [4] | [5] | [6] | [8] | [9]

CCCCCC1C(=O)CCC1CC(=O)OC (centres undefined)
inactive: [1] | [2] | [16] | [3] | [5] | [6] | [8] | [14] | [15] | [9]

CC1(C)C(C=C(Cl)Cl)C1C(=O)OCc1cccc(Oc2ccccc2)c1 (centres undefined)
active: [13] 6.81 µM and 6.11 µM
inactive: [1] | [2] | [3] | [4] | [5] | [6] | [7] | [8]

CC(=O)[C@@]1(O)CC[C@H]2[C@@H]3C[C@H](C)C4=CC(=O)C=C[C@]4(C)[C@@]3(F)[C@@H](O)C[C@@]21C
inactive: [2] | [16] | [3] | [5] | [6] | [7] | [13] | [8] | [14] | [15]

CCC(=O)O[C@H]1[C@H](O[C@@H]2[C@@H](C)[C@H](O[C@H]3C[C@@](C)(OC)[C@@H](O)[C@H](C)O3)[C@@H](C)C(=O)O[C@H](CC)[C@@](C)(O)[C@H](O)[C@@H](C)C(=O)[C@H](C)C[C@@]2(C)O)O[C@H](C)C[C@@H]1N(C)C
inactive: [2] | [3] | [4] | [5] | [6] | [8]

C1CN(SSN2CCOCC2)CCO1
inactive: [2] | [17] | [5] | [15] | [9]
active: [16] 53.9 µM | [14] 53.9 µM

C=C[C@H]1CN2CC[C@H]1C[C@H]2[C@H](O)c1ccnc2ccc(OC)cc12
inactive: [2] | [3] | [5] | [6] | [7] | [8]

OC[C@@H](O)[C@@H](O[C@@H]1O[C@H](CO)[C@H](O)[C@H](O)[C@H]1O)[C@H](O)[C@@H](O)CO
not listed: [1] | [10] | [11] | [12] | [16] | [18] | [19]
inactive: all other assays above

— PubChem BioAssay (Tox21)
